NS1 function inh – inhibitors of influenza NS1 protein function; Potency, µM (top dose mostly 46.1 µM), inactives show at the top dose activity, positive = more growth; 270,000 compounds, 0.4% hits; calls by dose curve; note: potency is the fitted concentration of half-maximal effect; actives are rising curves; nearly all actives have a fitted effect of over 50% in size
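In this qHTS, NS1 from influenza A is expressed in budding yeast, where it slows growth. Cells are switched from glucose to 2% galactose medium (pH 6.0, -URA), treated with compound, and growth recovery is read at OD600.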
Pf growth 96h – inhibits malaria parasite growth, 96 h; P. falciparum luciferase reporter growth, 96 h; Potency, µM (titrated, usually from 28.7 µM), without a hit: at the top dose activity change, negative = inhibition, hits mostly inhibitors; 320,000 compounds, 6.9% hits; AID 504834; note: potency is the fitted concentration of half-maximal effect; % is set by controls: 0 for no effect and ±100 for the full control effect
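Luminescence readout: decreased luciferase signal marks inhibited growth of reporter-expressing P. falciparum in infected red cells (2% hematocrit, 0.05% parasitemia final), exposed to compound two generations (96 h, 37 C, 5% CO2).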
Pf growth 48h – P. falciparum growth inhibition at 48 hours (one generation); Potency, µM (doses to about 28.7 µM), for inactives: top-dose activity change, negative = inhibition, most hits filed as inhibitors; P. falciparum luciferase growth in erythrocytes, 48 h; 310,000 compounds, 5.9% hits; AID 504832; note: potency is the fitted concentration of half-maximal effect; % is set by controls: 0 for no effect and ±100 for the full control effect
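Cell-based growth assay: transgenic P. falciparum expressing firefly luciferase, cultured in red cells within RPMI 1640 containing 0.5% w/v Albumax, 24 mM bicarbonate and gentamycin. A drop in luciferase activity indicates inhibition.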
Shiga inhibitor – blocks Shiga toxin action in Vero cells. inhibition, % at 38.7 µM. Vero cells, Shiga toxin protein synthesis inhibition reporter. AID 2315. 290,000 compounds, 9.2% hits; in the data active = inhibition mostly above about 28%, no sharp cut-off; inactive = mostly below about 43%; note: 0% is about no effect
CHX counter – affects cycloheximide protein synthesis inhibition readout, counter-screen. cell reporter, cycloheximide protein synthesis inhibition counterscreen. max response, %. 300,000 compounds, 12% hits. AID 2314; in the data active = max response mostly above about 13%, no sharp cut-off; inactive = mostly below about 14%; note: read at 38.3 µM for the half of the compounds with a filed dose; 0% is about no effect
* hit, by the source's call; i = inactive; ? = inconclusive; . = not tested or not shown; [ ] = remark or other dose. Compounds with a hit are over-represented: about 21% of the library has one in this group of screens. Unless noted, calls come from the whole dose curve; as a rule, active = well fitted inhibition curve with a large enough effect; inconclusive = small, poorly fitted or top-dose-only effect, or another doubt; inactive = no such curve, though single readings can be large or run the other way.

SMILES | NS1 function inh | Pf growth 96h | Pf growth 48h | Shiga inhibitor | CHX counter
CN1CCN(S(=O)(=O)c2cccc(C(=O)Nc3sc4c(c3-c3nc5ccccc5[nH]3)CCCC4)c2)CC1 | ? | 3.3µM* | 2.9µM* | 27 | 16
CCCCn1nnnc1SCC(=O)Nc1ccc2c(c1)OCO2 | -6% | . | 18% | 59 | 13
O=C(Nc1nc2ccccc2s1)c1ccc(F)cc1 | 0% | 36% | 113% | 82* | 32*
CCC1=C(OC(=O)N(CC)CC)N2C(=O)OC(=NCC3CC3)[C@]2(Cc2ccccc2)[C@H]2C1=CC[C@H]1C(=O)NC(=O)[C@H]12 | -4% | 7.4µM* | 10µM* | 2 | -2
CC(=O)c1ccc(N2CCN(C(=O)CN(C)S(=O)(=O)c3cnc[nH]3)CC2)cc1 | . | 32% | 9% | 42 | 39*
O=C(CSc1ccc2nc(-c3ccccc3)cn2n1)NCC1CCCO1 (stereo not given) | -2% | 5.2µM* | 67% | 70* | 23*
CC(C)c1ccc(NC(=S)NN2CCOCC2)cc1 | 11% | ? | 105% | 48* | 23*
CN(CC(=O)Nc1ccccc1Cl)C(=O)c1cc(C2CC2)nn1-c1ccccc1 | . | 14% | -1% | . | .
CC(C)CC(=O)Nc1ccc2c(c1)OCO2 | 1% | 58% | 25% | 30 | 19
COc1ccc2[nH]c3c(c2c1)CCN1C(=O)N([C@@H](C)C(=O)NCc2ccco2)C(=O)[C@]31C | 13% | ? | 12% | 3 | -3
O=C(Cc1ccc(Br)cc1)N1CCN(C(=O)c2ccccc2)CC1 | . | -15% | -22% | . | .
CC(C)NC(=O)C1(O)c2ccccc2NC(=O)N1c1ccc(Cl)c(Cl)c1 (stereo not given) | -3% | 10µM* | -10% | -11 | -2
O=C(CSc1ccc(Cl)cc1)NC(=O)NC1CCCC1 | . | -2% | -2% | . | .
O=C(NCc1cccnc1)c1ccc(NC(=O)c2ccco2)cc1 | 25% | -13% | 29% | -2 | 12
Cc1ccc(N(CC(=O)NCc2ccccc2Cl)S(=O)(=O)c2cccs2)cc1 | -6% | . | ? | -23 | -7
Cc1cccc(C)c1N1CCN(S(=O)(=O)N(C)C)CC1 | -11% | ? | ? | 2 | -2
CCOc1ccc(CCNC(=O)COC(=O)/C=C/c2ccc(C)o2)cc1OCC | -3% | 5.2µM* | 13µM* | -1 | 11
COc1ccc(-c2nnn(CC(=O)N(CC(=O)NC3CCCC3)c3ccccc3F)n2)cc1OC | -8% | -6% | -20% | -2 | -5
O=C(NCc1nnc(SCc2ccc(C(F)(F)F)cc2)n1-c1ccccc1)C12CC3CC(CC(C3)C1)C2 | ? | 1.7µM* | ? | -6 | 0
CN(C)/C=N/C(=S)Nc1ccc(Br)cc1F | -33% | ? | . | 52* | 49*
Cc1occc1-c1nnc(SCC(=O)N(C)C)o1 | -7% | 54% | . | 54 | 33*
CCOc1ccc(C(C)C)cc1S(=O)(=O)n1ccnc1C | -38% | -35%[1.15 µM] | ? | -12 | -2
CSc1nnc(NC(=O)c2nc(S(=O)(=O)Cc3ccccc3)ncc2Cl)s1 | 14% | -25% | -7% | 68* | 54*
COc1ccccc1OCC(=O)Nc1cc(C(F)(F)F)ccc1-n1cncn1 | . | ? | 9.3µM* | . | .
COc1ccc(-c2c(C)nc(N)nc2-c2ccc(OC)cc2O)cc1 | -4% | ? | ? | 9 | 12
SMILES | NS1 function inh | Pf growth 96h | Pf growth 48h | Shiga inhibitor | CHX counter
O=C1c2ccccc2C(=O)N1Cc1cnc(N2CCN(c3ccccc3)CC2)s1 | -2% | 14% | -14% | -13 | 1
CCC(=O)c1ccc(OCC(=O)OCC(=O)Nc2sccc2C(N)=O)cc1 | . | 10% | 13% | -6 | 3
NNC(=S)NCCc1ccccc1 | 1% | ? | -6% | 30 | 8
CC(=O)N(/N=C1/C(=O)Nc2ccccc21)c1ccccc1 | -11% | 155% | 104% | 44* | 28*
O=C(CCc1ccccc1)NNC(=O)c1cccc(F)c1 | . | 51% | 31% | -8 | 2
COC(=O)c1sccc1NC(=O)Nc1ccc(Cl)c(Cl)c1 | -57% | ? | 94% | 23 | 27*
C=CCn1cc(C(=O)NCCN(CC)CC)c(=O)c2cc(S(=O)(=O)N3CCCCCC3)ccc21 | -4% | 8.3µM* | 10µM* | -10 | -1
COc1ccc(NC(=O)CCN2CCN(Cc3ccccc3)CC2)c(OC)c1 | 0% | 48% | ? | . | 1
COc1ccc2c(c1)sc(=NC(=O)CS(=O)(=O)c1ccc(F)cc1)n2C | . | 4.1µM* | 9.3µM* | . | .
CNC(=O)c1ccc(C)c(NC(=O)C2=C(C)OCCS2)c1 | -1% | -11% | 14% | -15 | -3
CCOc1ccc(-c2ccc(SCC(=O)NCC3CCCO3)nn2)cc1 (stereo not given) | . | 451% | 100% | 47 | 37*
CCCCCCOC(=O)c1cccnc1 | . | -11% | -3% | . | .
CCN1CCN(Cc2c(O)ccc3c2O/C(=C\C=C\c2ccccc2OC)C3=O)CC1 | 6% | 4.1µM* | 2.9µM* | 97* | 57*
O=S(=O)(NCc1c(Cl)cccc1Oc1ccccc1)c1ccc(F)cc1 | -35% | ? | 9.3µM* | -1 | -1
Cc1ccsc1/C=N/NC(=O)C1C(=O)NCC1c1ccccc1 (stereo not given) | 1% | 34% | 52% | -4 | -2
CC(=O)O/N=C1\C(=O)N(Cc2ccc(C)cc2)c2ccccc21 | . | ? | ? | 16 | 7
Cc1ccccc1NC(=S)NC1CCCC1 | 2% | ? | ? | -2 | -2
CCOc1ccc(CNC(=O)Cn2ccc3cc(S(=O)(=O)N4CCCC4)ccc32)cc1 | 6% | ? | ? | 15 | -2
Cc1cc(C(=O)N/N=C/c2ccc3ccccc3c2)n[nH]1 | 2% | ? | 14% | 30* | 23*
O=C(COc1ccc(Cl)cc1)Nc1ccccc1C(=O)NCc1cccnc1 | 2% | ? | ? | 14 | -3
Cc1cc(C)n(CC(O)COc2ccccc2[N+](=O)[O-])n1 (stereo not given) | 4% | ? | 3% | 29 | 28*
CCn1cc(CN2CCc3c([nH]c4ccccc34)C2c2cccc(OC)c2)c(C)n1 (stereo not given) | -4% | ? | 12µM* | 11 | -2
O=C(N/N=C/C(Br)=C\c1ccccc1)c1ccc2nc[nH]c2c1 | 10% | ? | 23% | 46 | 19*
CCOC(=O)CNC(=O)CSc1nc(-c2ccc(C)cc2)ns1 | . | 39% | 35% | 48* | 24
CC(C)C[C@H](NC(=O)N1CCCCCC1)C(=O)N[C@H](Cc1cn(C)c2ccccc12)C(=O)N[C@H](Cc1ccccn1)C(=O)O | . | . | . | -4 | -5
COc1cc2c(c(OC)c1OC)-c1c(cc3c(c1OC)OCO3)CC(C)C(C)(O)C2OC(=O)c1ccccc1 (stereo not given) | . | . | . | 19 | -4
Cc1cc(C(=O)CS(=O)(=O)c2ccc(F)cc2)cc(C)c1OC(=O)N(C)C | . | 149% | i | 89* | 44*
COc1ccc(C2CCCN2C(=O)Nc2ccc(F)cc2)cc1OC (stereo not given) | 5% | 0% | 2% | -13 | -2

From PubChem BioAssay
